Bioassay records: PubChem, National Center for Advancing Translational Sciences (NCATS)
KB-V1 cytotox: KB-V1 MDR subline cytotoxicity; KB-V1 MDR cells viability, CellTiter-Glo, 72 h; Potency, µM (top dose mostly 46.1 µM), hits mostly cytotoxic; 400,000 tested, 3.4% active; also: potency is read from the fitted curve at half-maximal effect; nearly all actives have a fitted effect of over 60% in size
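Compound-treated KB-V1 multidrug-resistant cells, 72 h, 37 degrees C; viability by CellTiter-Glo. Fitted qHTS curves give the values.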
HT1080 IDH1KD tx: HT-1080 IDH1 knockdown cell toxicity (counter line); AID 686971; 360,000 tested, 2% active; Potency, µM (titrated, usually from 46.1 µM), for inactives: top-dose activity, negative = toxicity, usual class: cytotoxic; HT-1080 IDH1 knockdown viability, ATP luminescence, 48 h;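 also: potency is read from the fitted curve at half-maximal effect; 0% = DMSO wells and -100% = cell-free medium wells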
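In this qHTS, HT-1080 cells depleted of IDH1 are exposed for 48 h at 37 °C to compound titrations. Toxicity is scored from CellTiter-Glo luminescence, with DMSO as full viability and medium alone as none.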
KB-3-1 tox: KB-3-1 parental cell cytotoxicity. Potency, µM (series often up to 46.1 µM), usual class: cytotoxic. AID 1347075. KB-3-1 viability, CellTiter-Glo ATP luminescence, 72 h. 400,000 tested, 1.4% active; also: potency is read from the fitted curve at half-maximal effect; nearly all actives have a fitted effect of over 60% in size
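Multi-concentration cytotoxicity screen in KB-3-1 cells grown in DMEM lacking phenol red with 10% FBS. After 72 h at 37 °C with compound, ATP-dependent luminescence was recorded.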
HT1080NT lethal: kills 2HG-producing HT-1080-NT fibrosarcoma cells | HT-1080-NT fibrosarcoma viability, CellTiter-Glo ATP luminescence, 48 h | Potency, µM (series often up to 46.1 µM), for inactives: at the highest dose activity, negative = less viability, hits mostly cytotoxic | 360,000 tested, 1.6% active;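 also: NT is the 2HG producing partner of a matched IDH1 knockdown line; potency is read from the fitted curve at half-maximal effect; 0% = DMSO-treated cells and -100% = media-only wells without cells; nearly all actives have a fitted effect of over 55% in size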
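Read-out is CellTiter-Glo luminescence after 10 minutes at room temperature, following 48 hours' compound treatment of HT-1080-NT cells (750 cells/well, RPMI, 5% FBS, 37 degrees C).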
IL1B secr inh: blocks inflammasome-driven IL-1 beta release; activity change, % at 57.5 µM; 360,000 tested, 4.7% active; THP-1 LPS/ATP IL-1B secretion, AlphaLISA, 16 h; stronger effect = lower value; in the data active = activity change below about -50%; inconclusive = mostly about -30% to -49%
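THP-1 cells pretreated 1 hr with compounds (up to 57.5 uM final), then stimulated with LPS (250 ng/mL final) plus ATP (1.25 mM final); secreted IL-1B measured by AlphaLISA after 16 hr, decreased signal indicating inhibition.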
Active calls of the source: *; i = inactive; ? = inconclusive; . = not tested or not shown. This is a sample that favours compounds with a hit; in the whole collection about 8.8% have one here. Unless noted, calls follow the shape of the dose curve; as a rule, active = well fitted curve in the direction sought with a large enough effect; inconclusive = small, poorly fitted or top-dose-only effect, or another doubt; inactive = no such curve, though single readings can be large; an effect the other way counts as inactive or inconclusive. Unless noted, % is scaled to controls: 0 for no effect and ±100 for the full control effect.

SMILES	KB-V1 cytotox	HT1080 IDH1KD tx	KB-3-1 tox	HT1080NT lethal	IL1B secr inh
CC(=O)N1CCN(c2ccc(Nc3ncnc4c3oc3ccccc34)cc2)CC1	21µM*	?	?	-18%	-81*
NS(=O)(=O)c1ccc(CNC(=S)NC2CC2)cc1	i	0%	i	-3%	8
CC(=NNC(=S)N1CC2CCC(CC2)C1)c1cnccn1	?	?	?	?	-107*
CCC(=O)Nc1c(C)nn(-c2ccc(C)c(C)c2)c1C	i	4%	i	9%	10
Cc1c(OCC(=O)NC2CC(C)(C)NC(C)(C)C2)ccc2c1oc(=O)c1ccccc12	i	3%	i	16%	?
Nc1ccc(Br)c2c1C(=O)c1ccccc1C2=O	i	?	i	?	-6
CC(c1ccccc1)C(CC(=O)O)C(=O)Nc1ccc(Cl)c(Cl)c1 (configuration not stated)	?	0%	i	9%	19
O=C1/C(=C/c2ccccc2)CN(C(=O)CCN2CCOCC2)C/C1=C\c1ccccc1	?	?	i	?	-101*
O=C(Cn1cc(C(F)(F)F)ccc1=O)N/N=C/c1ccccc1O	i	15µM*	i	?	116
C#CCN1C=C(C(=O)OCC)C(C)N(Cc2ccccc2I)S1(=O)=O (configuration not stated)	i	21µM*	i	?	63
CN(C)CCn1cnc2c(c1=N)C(c1ccccc1)c1ccc3ccccc3c1O2 (configuration not stated)	?	-16%	?	-29%	-57*
CCOc1cc(S(=O)(=O)Nc2cc(C)cc(C)c2)ccc1Cl	i	?	i	?	-59*
COCc1c(C(=O)N2CCN(Cc3nc4ccccc4s3)CC2)oc2ccccc12	23µM*	-14%	i	-6%	26
O=C(NCc1ccccc1)c1ccc(CNS(=O)(=O)c2ccc(Br)cc2)cc1	i	.	i	.	.
CN(C)C(CNC(=O)c1ccccc1OCc1ccc(Cl)cc1)c1ccco1 (configuration not stated)	i	-3%	i	-21%	-2
CC1(C2CC2)NC(=O)N(CC(=O)N2CCN(c3ccccc3)CC2)C1=O (configuration not stated)	i	-4%	i	-3%	?
Cc1ccccc1OCC(=O)N/N=C/c1ccc([N+](=O)[O-])o1	i	?	i	-26%	8
S=C(N/N=C/c1ccc(Cl)c(Cl)c1)Nc1ccccc1Cl	i	8.2µM*	21µM*	15µM*	-17
O=C(Nc1csc([N+](=O)[O-])c1)Nc1ccccc1Cl	?	?	i	?	-98*
O=C(Nc1cnccn1)c1ccc(F)cc1Cl	i	2%	i	2%	10
O=c1c2cc(NC(=S)NCCN3CCCCCC3)ccc2nc2n1CCCCC2	i	-3%	i	-3%	-2
COc1cccc(OCCOCC(O)CN2CCN(Cc3ccc(Cl)cc3)CC2)c1 (configuration not stated)	i	-9%	i	-2%	-17
Cc1ccc(OCc2cc(C(=O)NCC(C)(C)N3CCOCC3)no2)cc1C	i	-7%	i	-4%	-70*
O=C(CC1Nc2cccc3cccc(c23)NC1=O)Nc1ccccc1 (configuration not stated)	i	-5%	i	-5%	-63*
COc1ccc(N2CCN(C(=O)Cc3noc4ccc(C)cc34)CC2)cc1	i	.	i	.	.
SMILES	KB-V1 cytotox	HT1080 IDH1KD tx	KB-3-1 tox	HT1080NT lethal	IL1B secr inh
Cc1cccc(C2NC(c3cccc(C)c3)C(C)C(=O)C2C)c1 (configuration not stated)	i	5%	i	0%	21
CCCCN(C)/C=N/c1c(C#N)cnn1-c1ccc(C)cc1	5.8µM*	2%	?	-1%	-16
COc1ccc(-c2[nH]ncc2CN2CCN(c3ccc(F)cc3)CC2)cc1	?	0%	i	-15%	-15
Cc1ccc(-n2ncc(C#N)c2/N=C/N2CCN(C)CC2)cc1	i	9%	i	3%	0
O=C(NCC(=O)N1CCc2ccccc2C1)c1ccccc1Cl	i	21%	i	21%	7
CCc1cc(C(=O)NCC(C)(C)N2CCOCC2)sc1C	i	13%	i	10%	17
O=C(NCCC1=CCCCC1)C1CCN(S(=O)(=O)c2ccc(Br)s2)CC1	16µM*	4%	i	5%	11
c1ccc(CNc2nc(NCCc3ccncc3)c3sccc3n2)cc1	?	?	i	?	-98*
Nc1nc(Cl)cc(N2CCC(c3cc(-c4ccc(Cl)cc4Cl)n[nH]3)CC2)n1	23µM*	?	?	?	-11
CC(=O)Nc1ccc(OCC(=O)N2CCC(Cc3ccccc3)CC2)cc1	?	-1%	i	1%	-53*
COc1ccc(S(=O)(=O)N(C)C[C@@H]2Oc3cc(C#CC4CCCCC4)ccc3S(=O)(=O)N([C@@H](C)CO)C[C@@H]2C)cc1	i	?	?	-26%	-52*
COc1ccc(OC)c(NC(=O)Cc2c(C(=O)O)n(C)c3ccc(C)cc23)c1	i	.	i	.	.
CCN(CC)S(=O)(=O)c1cccc(C(=O)Nc2sc3c(c2C#N)CCC(C)C3)c1 (configuration not stated)	i	.	i	.	.
c1ccc2c(N3CCCCC3)nc(N3CCCC3)nc2c1	16µM*	0%	i	-7%	?
O=C(N/N=C/c1ccc(Cl)c([N+](=O)[O-])c1)C1CC1	i	1%	i	11%	-50*
O=C(NC(=S)N1CCN(C(c2ccccc2)c2ccccc2)CC1)c1ccc(S(=O)(=O)N2CCOCC2)cc1	21µM*	-12%	i	-7%	-3
COc1ccc(C(CNC(=O)c2cc3ccccc3cc2OC)N2CCCC2)cc1 (configuration not stated)	4.6µM*	0%	i	-1%	0
